# Measurements as given in PubChem BioAssay.
# Values without a mark were called inactive.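 How the source made its calls, unless noted: active means GFP signal above the screen-wide mean plus 3 SD, that is over about 124.5% of the solvent control; inconclusive means no reading because the compound's own fluorescence disturbed strain identification; inactive means the rest.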 Results filed as inconclusive are left out.
# Assays:
# [1] = yeast AGP1-GFP level changes, GLN3 branch – cell-based, multiplex flow cytometry, S. cerevisiae, primary screen (AID 1887); conditions: 3 h, at 10 µM, hits give high values;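 further: AGP1-GFP fusion strain of S. cerevisiae within a five-strain barcoded multiplex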
# [2] = target: Beta-2 adrenergic receptor (Homo sapiens) (UniProt P07550); assay: agonist-induced loss of surface beta2AR – cell-based, FAP fluorogen, flow cytometry, validation set, pilot screen (AID 504459;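 active means percent response above 42, roughly 3 SD of non-fluorescent test compounds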;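 further: agonist-driven loss of surface beta2AR via internalization measured by FAP dye flow cytometry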); conditions: Am2.2-beta2AR cells, at 10 µM, hits give high values
# [3] = TOR pathway reporter MEP2-GFP, retest of hits – S. cerevisiae, flow cytometry GFP, cherry picks, confirmation (AID 2272;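 active means GFP response above 150% of the DMSO control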;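 further: ratio of well signal to plate DMSO mean so 100% equals DMSO level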); conditions: S. cerevisiae MEP2-GFP strain, 3 h, at 10 µM, hits give high values
# [4] = yeast AGP1-GFP fluorescence change, single-dose – cell-based, flow cytometry, S. cerevisiae, cherry picks, confirmation (AID 2273;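 active means GFP response above 150% of the DMSO level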;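 further: median GFP channel fluorescence over the whole cell population gate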); conditions: S. cerevisiae AGP1-GFP strain, 3 h, at 10 µM
# Sequence of Beta-2 adrenergic receptor (Homo sapiens) (P07550 whole entry, looked up): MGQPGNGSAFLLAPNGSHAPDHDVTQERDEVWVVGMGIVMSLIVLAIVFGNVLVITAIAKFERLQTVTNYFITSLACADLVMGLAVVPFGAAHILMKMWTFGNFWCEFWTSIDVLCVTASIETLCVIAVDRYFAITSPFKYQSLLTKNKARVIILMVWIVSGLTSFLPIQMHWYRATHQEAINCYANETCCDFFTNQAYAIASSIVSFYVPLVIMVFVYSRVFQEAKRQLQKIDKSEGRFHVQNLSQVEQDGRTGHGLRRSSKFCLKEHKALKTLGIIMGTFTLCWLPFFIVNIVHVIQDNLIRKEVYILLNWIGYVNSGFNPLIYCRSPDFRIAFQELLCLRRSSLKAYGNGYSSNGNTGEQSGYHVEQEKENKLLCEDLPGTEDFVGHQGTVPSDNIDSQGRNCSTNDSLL
smiles,measurement,setting,value
NCCc1c[nH]c2ccc(F)cc12,"GFP response, % of DMSO",[1],100%
same,response,[2],1.11%
COc1ccc2c(c1)CC1(CN2C)C(=O)NC(=O)N(CCc2ccccc2)C1=O (stereo unspecified),"GFP response, % of DMSO",[1],97.8%
same,response,[2],-3.63%
Cc1cccc(C)c1NC1=NCCCS1,"GFP response, % of DMSO",[1],91.8%
C[C@H]1CCC[C@H](O)CCCCCc2cc(O)cc(O)c2C(=O)O1,"GFP response, % of DMSO",[1],105%
CCNC(=S)N(C)CCc1cc2c(c(OC)c1C=C1C(=O)N(C)C(=O)N(C)C1=O)OCO2,"GFP response, % of DMSO",[1],96.1%
[N-]=[N+]=NC1C[C@H](n2ccc(=O)[nH]c2=O)O[C@@H]1CO (stereo partly specified),"GFP response, % of DMSO",[1],104%
Cc1cc(Cl)ccc1OCC(=O)O,"GFP response, % of DMSO",[1],103%
O=C(CCCN1CCC2(CC1)C(=O)NCN2c1ccccc1)c1ccc(F)cc1,"GFP response, % of DMSO",[1],113%
same,response,[2],-35.8%
CN1C(=O)CN=C(c2ccc(Cl)cc2)c2cc(Cl)ccc21,"GFP response, % of DMSO",[1],92.2%
same,response,[2],-17.9%
C[N+]1(C)CCN(c2ccccc2)CC1,"GFP response, % of DMSO",[1],96.6%
CC(Cc1ccccc1)NCC(=O)Nc1cc(N(C)C)nc2ccccc12 (stereo unspecified),"GFP response, % of DMSO",[1],103%
COc1ccc(C(=O)N2CCCC2=O)cc1,"GFP response, % of DMSO",[1],117%
same,response,[2],-0.27%
C[C@@H]1O[C@@H](O[C@H]2C[C@@H](O)[C@]3(CO)[C@H]4[C@H](O)C[C@]5(C)[C@@H](C6=CC(=O)OC6)CC[C@]5(O)[C@@H]4CC[C@]3(O)C2)[C@H](O)[C@H](O)[C@H]1O,"GFP response, % of DMSO",[1],116%
same,response,[2],-22.9%
Cc1ccc(/C=C2/C(=O)NC(=O)N(C)C2=O)cc1,"GFP response, % of DMSO",[1],93.6%
COc1ccc(OC)c(C(O)C(C)N)c1 (stereo unspecified),"GFP response, % of DMSO",[1],98.3%
same,response,[2],-5.54%
O=C(O)CCCc1ccc(N(CCCl)CCCl)cc1,"GFP response, % of DMSO",[1],97.6%
CN[C@H](C)[C@H](O)c1ccccc1,"GFP response, % of DMSO",[1],101%
same,response,[2],-9.17%
c1ccc(Cn2ccnc2)cc1,"GFP response, % of DMSO",[1],98.2%
COc1ccc(Cc2nccc3cc(OC)c(OC)cc23)cc1OC,"GFP response, % of DMSO",[1],99.5%
same,response,[2],20.1%
Cc1cc(Cl)ccc1OC(C)C(=O)O (stereo unspecified),"GFP response, % of DMSO",[1],87.3%
same,response,[2],-8.83%
CC(C)[C@H]1C(=O)N2CCC[C@H]2[C@]2(O)O[C@](NC(=O)[C@@H]3C=C4c5cccc6[nH]cc(c56)C[C@H]4N(C)C3)(C(C)C)C(=O)N12,"GFP response, % of DMSO",[1],118%
same,response,[2],-24.6%
CN[C@H]1C[C@H]2O[C@@](C)([C@H]1OC)n1c3ccccc3c3c4c(c5c6ccccc6n2c5c31)C(=O)NC4,"GFP response, % of DMSO",[1],90.8%
same,response,[2],12%
CC(=O)C1=C(C)OC(N)=C(C(=O)OC(C)C)C12C(=O)Nc1ccccc12 (stereo unspecified),"GFP response, % of DMSO",[1],101%
CCN(CC)C(=O)N[C@H]1C[C@@H]2c3cccc4[nH]cc(c34)C[C@H]2N(C)C1,"GFP response, % of DMSO",[1],98.6%
same,response,[2],-25%
O=Cc1cn(Cc2ccc(F)cc2)c2ccccc12,"GFP response, % of DMSO",[1],102%
same,response,[2],14.3%
CC(C)(C)NCC(O)c1cc(Cl)c(N)c(Cl)c1 (stereo unspecified),"GFP response, % of DMSO",[1],91.4%
COc1ccc(N2C(=O)/C(=C/c3ccco3)C(=O)NC2=S)cc1,GFP response vs DMSO,[3],100%
same,"GFP response, % of DMSO",[4],100%
N#CC(C#N)=NNc1ccc(-n2ccc(C(F)(F)F)n2)cc1,GFP response vs DMSO,[3],114%
same,"GFP response, % of DMSO",[4],102%
CCOC(=O)C1=C(C)OC(N)=C(C(=O)OCC)[C@@]12C(=O)N(CC(N)=O)c1ccccc12,response,[2],-10.5%
CN1CCN(c2ccc([N+](=O)[O-])c(Sc3ccccn3)c2)CC1,GFP response vs DMSO,[3],105%
same,"GFP response, % of DMSO",[4],98%
Cc1cccn2c(NCC3CCCO3)c(C(C)C)nc12 (stereo unspecified),GFP response vs DMSO,[3],104%
same,"GFP response, % of DMSO",[4],105%
O=c1[nH]c(=O)n(Cc2ccc(F)cc2)c(O)c1C=NCCN1CCCCC1,GFP response vs DMSO,[3],101%
same,"GFP response, % of DMSO",[4],102%
O=C1NC(=O)N(Cc2ccco2)C(=O)/C1=C/c1ccc(-c2cccc([N+](=O)[O-])c2)o1,GFP response vs DMSO,[3],94.7%
same,"GFP response, % of DMSO",[4],90.9%
C=CC1CN2CCC1CC2[C@@H](OC(=O)c1ccc(OC)cc1)c1ccnc2ccccc12 (stereo partly specified),response,[2],1.66%
CCN(CC)c1ccc(/C=C/[N+](=O)[O-])cc1,GFP response vs DMSO,[3],108%
same,"GFP response, % of DMSO",[4],96.7%
Cc1ccc(/C=C2\C(=O)NC(=O)N(CC3CCCO3)C2=O)s1 (stereo unspecified),GFP response vs DMSO,[3],92%
same,"GFP response, % of DMSO",[4],92.1%
CCN1CC2(COC(=O)c3ccccc3N)CCC(OC)C34C5CC6C(OC)CC(O)(C5C6OC)C(O)(C(OC)C23)C14 (stereo unspecified),response,[2],-0.45%
O=C1NC(=O)N(c2ccccc2)C(=O)/C1=C\c1ccc([N+](=O)[O-])o1,GFP response vs DMSO,[3],108%
same,"GFP response, % of DMSO",[4],104%
CCOC(=O)C(C)Oc1cc(C)cc2oc(=O)c3c(c12)CCCC3 (stereo unspecified),response,[2],1.66%
O=c1[nH]c(=S)n(-c2ccccc2)c(O)c1/C=N/N1CCOCC1,GFP response vs DMSO,[3],99%
same,"GFP response, % of DMSO",[4],99.8%
O=C(O)c1nn(Cc2ccc(Cl)cc2Cl)c2ccccc12,GFP response vs DMSO,[3],100%
same,"GFP response, % of DMSO",[4],99.2%
